This is a sample that favours compounds with a hit; in the whole collection about 4.5% have one here.
Rce1 inhib – inhibitors of yeast Ras-converting enzyme. calls only. yeast membranes, quenched prenylated peptide cleavage fluorescence. hit rate 0.27% among 290,000;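 active means fall in fluorescence gain of 50% or more versus controls, with final raw signal at or below 3038400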;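 further: plate controls were neutral control wells for no effect and wells lacking membranes for full effect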
ALR H2O2 inh – human ALR oxidase inhibition via reduced H2O2 | P55789 | AID 485317 | hit rate 3.8% among 290,000 | inhibition, % (no concentration beside the values) | purified ALR, DTT oxidation, H2O2 HRP-luminol luminescence;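 active means mean replicate inhibition above about 79%, with every replicate also reaching it, limit read from the data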
GRK2 inh – blocks RNA aptamer binding to human GRK2 | P25098 | hit rate 0.59% among 330,000 | inhibition of aptamer binding, % at 10 µM | bead flow cytometry, FAM-aptamer displacement from GRK2;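 active means inhibition of aptamer binding above 40%, roughly 3 SD of noise, on plates passing a quality check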;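 further: median bead fluorescence of bound FAM aptamer so fluorescent compounds give negative values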
HDAC3 inhib – human HDAC3 inhibition. recombinant HDAC3, fluorogenic peptide/trypsin coupled, fluorescence. inhibition, % at 8.3 µM. hit rate 0.15% among 320,000; in the data active means inhibition above about 26%, passing the limit was not always enough
Efflux pump inh – inhibitors of Candida antifungal efflux pumps expressed in yeast. S. cerevisiae Candida pump triplex, Nile Red efflux. inhibition, % at 10 µM. hit rate 0.44% among 330,000. AID 485275;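 active means plate passing quality check with inhibition over a set limit, or well fluorescence over plate mean plus 4 SD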;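 further: Nile Red retained in pooled yeast measured as flow cytometry median fluorescence; 0% = buffer negative control and 100% = Enniatin B positive control; higher means more Nile Red kept so more efflux inhibition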
Rtt109 Vps75 – blocks Candida albicans Rtt109/Vps75 acetyltransferase activity; purified Rtt109/Vps75, ThioGlo CoA-SH fluorescence, 4 h; inhibition, % at 34.9 µM; Q5AAJ8; hit rate 0.16% among 330,000;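 active means inhibition of at least 50% in every replicate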
GRK2 CP1 – human GRK2 inhibition confirmation, cherry pick 1; shares compounds with GRK2 inh; bead-bound GRK2, FAM-aptamer displacement, flow cytometry; aptamer displacement, % at 10 µM; hit rate 4% among 2,000; AID 504451;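 active means aptamer displacement above 40%, near three times the noise of non-fluorescent compounds, on plates passing quality checks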;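 further: negative values mostly reflect intrinsic compound fluorescence rather than true enhancement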
FAM quench CP1 – quenches fluorescent RNA aptamer, GRK2 hit artifact; fluorescence response (% of DMSO), % at 10 µM; shares compounds with GRK2 inh; 2,000 tested, under 10 active; Carboxyfluorescein RNA aptamer on beads, flow cytometry quenching; active compounds read low;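 active means compounds that quench the bead-bound fluorescent RNA probe, cutting fluorescence to under half of the solvent control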;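 further: counterscreen run without GRK2 so only probe quenching by compound is measured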
* = called active by the depositor; i = inactive; ? = inconclusive; / = no result shown.

SMILES | Rce1 inhib | ALR H2O2 inh | GRK2 inh | HDAC3 inhib | Efflux pump inh | Rtt109 Vps75 | GRK2 CP1 | FAM quench CP1
Cc1ccc(Cn2nnc3c(=O)[nH]c(C4CCN(S(=O)(=O)c5cc(C)ccc5C)CC4)nc32)cc1 | i | 4.1 | 2.0 | ? | 0.0 | 2.9 | / | /
CN(C)S(=O)(=O)c1cccc(C(=O)Nc2ccccc2C(=O)NC2CC2)c1 | / | -12.8 | 6.0 | -0.6 | 0.0 | 5.6 | / | /
C[C@H](CO)N1C[C@H](C)[C@@H](CN(C)C(=O)NC2CCCCC2)Oc2ccc(NC(=O)C3CCCCC3)cc2C1=O | / | -2.4 | 1.0 | -0.5 | 0.3 | 9.6 | / | /
CCOc1ccc(C(=O)N2CCC3(CC2)NCCc2[nH]cnc23)cc1OCC | i | -26.5 | 4.0 | -2.9 | 0.0 | 19.7 | / | /
O=C(COC(=O)/C=C/c1ccc([N+](=O)[O-])cc1)NCC1CCCCC1 | / | 54.2 | 1.0 | -2.9 | -0.2 | 0.8 | / | /
CN(/C(=N/S(=O)(=O)c1cccs1)c1ccccc1)c1ccccc1 | i | -1.9 | 0.0 | 3.5 | -0.4 | -0.9 | / | /
CCC(C)(C)NC(=O)C(c1ccccc1)N(C(=O)c1csnn1)C1CC1 (centres undefined) | i | / | 60.0* | 0.9 | -0.1 | 1.3 | -0.6 | 99.2
Cc1ccccc1C(C(=O)NC1CCCC1)N(C(=O)CNC(=O)c1ccco1)c1cccnc1 (centres undefined) | i | -11.0 | 0.0 | -8.4 | -0.1 | / | / | /
CC(C)CCNC(=O)CCn1c(=S)oc2ccccc21 | i | -5.4 | 43.0* | 4.9 | -0.5 | / | 0.8 | 97.2
Cn1c(=O)oc2cc(S(=O)(=O)NCc3ccccn3)ccc21 | i | -4.8 | 52.0* | -6.5 | 0.0 | -1.5 | 3.2 | 99.6
COc1ccc(/C=C/C(=O)Oc2cc(C)[nH]c(=O)c2[N+](=O)[O-])cc1OC | i | -0.9 | 0.0 | 8.1 | -0.1 | 3.7 | / | /

From PubChem BioAssay
